Assay results reported in PubChem BioAssay (NCATS).
Results filed as inconclusive are left out. Activity calls are given as the source filed them. Unless noted, the call rests on the fitted dose curve; in most records, active means well fitted curve in the direction sought with a large enough effect; inconclusive means small, poorly fitted or top-dose-only effect, or another doubt; inactive means no such curve, though single readings can be large; an effect the other way counts as inactive or inconclusive.

Legend:
[1] = qHTS to identify inhibitors of the type 1 interferon - major histocompatibility complex class I in skeletal muscle: primary screen against the NCATS Pharmaceutical Collection (AID 1347407);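 further: luminescence of HiBiT knocked into endogenous HLA-B as interferon-induced MHC class I level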
In short: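 Cells were seeded with 4 ng/ml IFN-beta, incubated 1 h, then dosed with compounds over eight 1:5 steps up to 46 uM final. After 24 h at 37 C, HiBiT lytic reagent was added and luminescence read after 10 min lysis in the dark.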

[2] = target: Protein phosphatase 1D (Homo sapiens) (UniProt O15297); assay: RapidFire Mass Spectrometry qHTS Assay for Modulators of WT P53-Induced Phosphatase 1 (WIP1) (AID 1347424);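 further: amount of dephosphorylated VEPPL-S-QETFS peptide product formed by WIP1; series mostly up to about 63 µM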
In short: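 WIP1 (10 nM final) was preincubated 1 h at room temperature with compounds in Tris-HCl pH 7.5, 30 mM MgCl2, TCEP, EGTA, BSA; 2 uM VEPPL-pS-QETFS phosphopeptide was added for 5 min, quenched with formic acid, and dephosphorylated product quantified by RapidFire MS.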

[3] = target: Protein phosphatase 1D (Homo sapiens) (UniProt O15297); assay: Rhodamine-PBP qHTS Assay for Modulators of WT P53-Induced Phosphatase 1 (WIP1) (AID 1347425)
In short: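 WIP1 (5 nM final) was preincubated with compound for 1 hour at room temperature. It then dephosphorylated 10 uM VEPPL-pS-QETFS peptide in Tris-HCl pH 7.5 with 30 mM MgCl2. Released Pi was detected by 10 uM Rh-PBP fluorescence (ex 525/em 598 nm) read at 1-min intervals for 11 min, as delta f1 - f0.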

[4] = Primary qHTS for inhibitors of La Crosse Virus (LACV) - induced cell death in SH-SY5Y cells (AID 1508616);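 further: top concentration of the series differs between compounds; higher means more rescue of cells from virus-induced death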
In short: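 Readout was luminescence from ATPLite 1step added after a 6-day LACV infection (0.01 MOI) of SH-SY5Y cells that had received pin-transferred compound 24 hr after seeding.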

[5] = target: Calcium and integrin-binding protein 1 (Homo sapiens) (UniProt Q99828); assay: Primary qHTS for Identification of Calcium Integrin Binding Protein 1 (CIB1) Competitor (AID 1508620);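 further: GST tagged CIB1 binding a fluorescein labelled alphaIIb integrin peptide tracer; top concentration of the series differs between compounds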
In short: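 Fluorescence polarization competition: CIB1-GST (1 uM final) preincubated with compound 15 min at room temperature, then FITC-labeled alphaIIb peptide (100 nM final) added for another 15 min. Polarization read at Ex 480/Em 540.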

[6] = Primary qHTS for small molecule stabilizers of the endoplasmic reticulum resident proteome: Secreted ER Calcium Modulated Protein (SERCaMP) assay (AID 1508630)
In short: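 GLuc-SERCaMP-expressing SH-SY5Y cells, pretreated 16 h with compound, are challenged with thapsigargin to empty ER calcium stores; after 4 h, coelenterazine is added directly to the medium and luminescence is imaged.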

[7] = A High-Content qHTS Against Drug Library for the Identification of Small Molecules that Inhibit DYT1 Early Onset Primary Dystonia-Associated Cell Pathology (AID 1645839; calls by dose curve; further: series mostly up to about 46 µM)
In short: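 Readout: %pathology, the punctate EGFP-TorsinA distribution from imaging, as the primary channel and cell count as the toxicity counterscreen. HEK293 Flp-In cells expressing delE TorsinA were induced with tetracycline and treated with compound for 48 h.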

Measured: Potency

Chain of Calcium and integrin-binding protein 1 (Homo sapiens) (Q99828 whole entry, looked up): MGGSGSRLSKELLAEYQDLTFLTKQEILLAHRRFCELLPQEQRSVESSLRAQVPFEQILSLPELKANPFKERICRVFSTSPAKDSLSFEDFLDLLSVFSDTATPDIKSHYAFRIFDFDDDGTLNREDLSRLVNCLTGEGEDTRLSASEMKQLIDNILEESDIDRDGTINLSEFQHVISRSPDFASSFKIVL
Chain of Protein phosphatase 1D (Homo sapiens) (O15297 whole entry, looked up): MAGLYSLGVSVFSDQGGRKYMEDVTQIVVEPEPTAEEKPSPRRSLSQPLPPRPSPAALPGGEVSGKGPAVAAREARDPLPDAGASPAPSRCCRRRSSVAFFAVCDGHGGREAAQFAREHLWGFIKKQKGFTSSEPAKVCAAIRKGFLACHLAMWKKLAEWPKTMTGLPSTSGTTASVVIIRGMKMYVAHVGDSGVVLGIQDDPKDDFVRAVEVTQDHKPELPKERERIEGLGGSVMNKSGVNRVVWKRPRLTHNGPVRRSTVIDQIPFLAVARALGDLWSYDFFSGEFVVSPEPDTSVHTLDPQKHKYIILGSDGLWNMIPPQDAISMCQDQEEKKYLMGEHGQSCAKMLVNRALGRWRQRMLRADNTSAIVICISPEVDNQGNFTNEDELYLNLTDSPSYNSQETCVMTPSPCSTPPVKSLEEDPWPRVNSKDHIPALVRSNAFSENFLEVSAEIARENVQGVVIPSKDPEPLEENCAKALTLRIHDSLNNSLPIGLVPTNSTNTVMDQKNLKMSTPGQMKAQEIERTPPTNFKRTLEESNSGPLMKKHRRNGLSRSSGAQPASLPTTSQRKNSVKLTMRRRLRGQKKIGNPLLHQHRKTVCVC

CC(C)[C@@H]1CC[C@@H](C)CC1=O
inactive: [1] | [2] | [3] | [4] | [5] | [6] | [7]

Cc1ccccc1OCC(O)CO (stereo not given)
inactive: [1] | [2] | [3] | [4] | [5] | [6] | [7]

CC(C)CCCC(C)N (stereo not given)
inactive: [1] | [2] | [3] | [4] | [5] | [6] | [7]

CN(Cc1ccc(C(C)(C)C)cc1)Cc1cccc2ccccc12
inactive: [1] | [2] | [3] | [4] | [5] | [6] | [7]

COc1cc(N)c(Cl)cc1C(=O)NC1CCN(Cc2ccccc2)CC1
inactive: [1] | [2] | [3] | [4] | [5] | [6] | [7]

CCC1Nc2cc(Cl)c(S(N)(=O)=O)cc2S(=O)(=O)N1 (stereo not given)
inactive: [1] | [2] | [3] | [4] | [5] | [6] | [7]

O=[N+]([O-])c1cccc(S(=O)(=O)NCCNS(=O)(=O)c2cccc([N+](=O)[O-])c2)c1
inactive: [1] | [2] | [3] | [4] | [5] | [6] | [7]

O=C1OC(CN2CCOCC2)CN1/N=C/c1ccc([N+](=O)[O-])o1 (stereo not given)
inactive: [1] | [2] | [3] | [4] | [5] | [6] | [7]

CCCCOC(=O)CC(CC(=O)OCCCC)(OC(C)=O)C(=O)OCCCC
inactive: [1] | [2] | [3] | [4] | [5] | [6] | [7]

COc1ccc(S(=O)(=O)N2c3ccc(Cl)cc3[C@@](O)(c3ccccc3Cl)[C@H]2C(=O)N2CCC[C@@H]2C(N)=O)cc1OC
inactive: [1] | [2] | [3] | [4] | [5] | [6] | [7]

CC(=O)NC(=O)c1ccccc1O
inactive: [1] | [2] | [3] | [4] | [5] | [6] | [7]

COc1ccc(CCN(C)CCCN2CCc3cc(OC)c(OC)cc3CC2=O)cc1OC
inactive: [1] | [2] | [3] | [4] | [5] | [6] | [7]

COc1ccc(C(Cl)=C(c2ccc(OC)cc2)c2ccc(OC)cc2)cc1
inactive: [1] | [2] | [3] | [4] | [5] | [6] | [7]

NCc1ccccc1Sc1ccccc1CO
inactive: [1] | [2] | [3] | [4] | [5] | [6] | [7]

COc1ccc2c(c1)c1c3n2CCN(C)C3=NCC1
inactive: [1] | [2] | [3] | [4] | [5] | [6] | [7]

CC(C)(C)CC(C)(C)c1ccc(O)c(-n2nc3ccccc3n2)c1
inactive: [1] | [2] | [3] | [4] | [5] | [6] | [7]

CCOC(=O)Nc1ccc2c(c1)N(C(=O)CCN1CCOCC1)c1ccccc1S2
inactive: [1] | [2] | [3] | [4] | [5] | [6] | [7]

CN(C)C(=O)Nc1ccc(Cl)c(Cl)c1
inactive: [1] | [2] | [3] | [4] | [5] | [6] | [7]

COc1cc(O)c(C(=O)c2ccccc2)cc1S(=O)(=O)O
inactive: [1] | [2] | [3] | [4] | [5] | [6] | [7]

CC(C)NCC(O)c1ccc2ccccc2c1 (stereo not given)
inactive: [1] | [2] | [3] | [4] | [5] | [6] | [7]

O=C(NCCc1c[nH]c2ccccc12)c1cccnc1
inactive: [1] | [2] | [3] | [4] | [5] | [6] | [7]

CCNC(=O)NCc1cccc(Cl)c1
inactive: [1] | [2] | [3] | [4] | [5] | [6] | [7]

O=C(O)CCc1nc2ccccc2[nH]1
inactive: [1] | [2] | [3] | [4] | [5] | [6] | [7]

Cc1cc2c(OCC(CNC(C)(C)C)OC(=O)c3ccccc3)cccc2[nH]1 (stereo not given)
inactive: [1] | [2] | [3] | [4] | [5] | [6] | [7]

CC(C)(C)NC[C@H](O)COc1cccc2c1CCCC2=O
inactive: [1] | [2] | [3] | [4] | [5] | [7]

COc1ccc(C(=O)c2ccccc2)c(O)c1
inactive: [1] | [2] | [3] | [4] | [5] | [7]
